The source of these data is the supplement of paper PMC6897291.

The test deals with RIVA. Nature of the test: growth inhibition by drug alone (1 - RLU/untreated control) (fraction); higher = stronger inhibition. Conditions: 177Lu-lilotomab satetraxetan 0 ug/ml. On the procedure:
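RIVA (RI-1) ABC-DLBCL cells were pretreated or not for 18 h with 0.5 ug/ml 177Lu-lilotomab satetraxetan (600 MBq/mg), washed and seeded (3000 cells/well) on 384-well plates pre-printed with the Selleck Cambridge Cancer Compound library. Viability was read by RealTime-Glo luminescence on days 3-6 after seeding. Effect = 1 - RLU/mean RLU of the 48 untreated no-drug control wells per plate; Bliss score = (M-E)/(1-Fa).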

As to `CCC(CC)CC1(C(=O)Nc2ccccc2SC(=O)C(C)C)CCCCC1`, the “growth inhibition by drug alone” value reads like this: (10 nM, time (day): 3) -0.0908; (10 nM, time (day): 4) -0.101; (10 nM, time (day): 5) -0.128; (10 nM, time (day): 6) -0.174; (100 nM, time (day): 3) -0.0374; (100 nM, time (day): 4) -0.15. Further, the “growth inhibition by drug alone” value runs as follows: (100 nM, time (day): 5) -0.166; (100 nM, time (day): 6) -0.178.

For `CCOC(=O)C1=C[C@]2(CC)CCCN3CCc4c(n1c1ccccc41)[C@@H]32` [Vinpocetine (Cavinton)], the “growth inhibition by drug alone” value was -0.107 (10 nM, time (day): 3); -0.13 (10 nM, time (day): 4); -0.129 (10 nM, time (day): 5); -0.167 (10 nM, time (day): 6); 0.0294 (100 nM, time (day): 3); -0.03 (100 nM, time (day): 4). Moreover, the “growth inhibition by drug alone” value was -0.0621 (100 nM, time (day): 5) and -0.112 (100 nM, time (day): 6).

For `N#Cc1ccc(NC(=O)Nc2ccccc2Br)c2n[nH]nc12`, the “growth inhibition by drug alone” value runs as follows: (10 nM, time (day): 3) -0.0525; (10 nM, time (day): 4) 0.00855; (10 nM, time (day): 5) -0.101; (10 nM, time (day): 6) -0.43; (100 nM, time (day): 3) -0.383; (100 nM, time (day): 4) -0.198. For the same compound, the “growth inhibition by drug alone” value runs as follows: (100 nM, time (day): 5) -0.264; (100 nM, time (day): 6) -0.513.

On to `Nc1nc(F)nc2c1ncn2[C@@H]1O[C@H](CO)[C@@H](O)[C@@H]1O` [Fludarabine (Fludara)], for which the “growth inhibition by drug alone” value is, setting by setting: (10 nM, time (day): 3) 0.0792; (10 nM, time (day): 4) 0.0421; (10 nM, time (day): 5) 0.0106; (10 nM, time (day): 6) -0.266; (100 nM, time (day): 3) -0.264; (100 nM, time (day): 4) -0.213. Besides, the “growth inhibition by drug alone” value by setting is: (100 nM, time (day): 5) -0.187; (100 nM, time (day): 6) -0.228.

As for `CCN(CC)CCCC(C)Nc1nc(C)cc(Nc2ccc3nc(C)cc(N)c3c2)n1` (stereo not given), the “growth inhibition by drug alone” value reads like this: (10 nM, time (day): 3) -0.0541; (10 nM, time (day): 4) -0.0225; (10 nM, time (day): 5) -0.0658; (10 nM, time (day): 6) -0.279; (100 nM, time (day): 3) -0.31; (100 nM, time (day): 4) -0.199. Besides, the “growth inhibition by drug alone” value (100 nM, time (day): 5) was -0.249 and the “growth inhibition by drug alone” value (100 nM, time (day): 6) was -0.391.
